Source: PubChem BioAssay (NCI)
Compounds without any hit were thinned out: in the full panel of roughly 79,000, 15% have a hit. Calls of active or inactive are those of the source. No stated cut-off is given here; in the data, active means growth inhibition above about 70%; inactive means the rest.

Legend:
[1] = NCI Yeast Anticancer Drug Screen. Data for the rad52 strain (AID 147);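 further: 0% = growth of vehicle-treated control cultures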; details: S. cerevisiae rad52 mutant growth inhibition, active compounds read high
Summary of the method: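 Compounds are applied to a genetically defined yeast strain lacking normal DNA damage repair, and inhibition of growth is expressed relative to cultures given vehicle only.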

[2] = NCI Yeast Anticancer Drug Screen. Data for the wt1 strain (AID 149);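 further: 0% = growth of vehicle-treated wt1 cultures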; details: S. cerevisiae wt1 strain (SPY 50644) growth inhibition, active compounds read high
Summary of the method: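 Using yeast strain wt1, compound-induced growth inhibition was determined against vehicle-treated cultures.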

[3] = NCI Yeast Anticancer Drug Screen. Data for the rad50EPP+ strain (AID 151);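 further: 0% = growth of vehicle-treated control cultures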; details: S. cerevisiae rad50 mutant strain, active compounds read high
Summary of the method: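 Compounds were applied to the rad50EPP+ yeast strain, which bears a defined DNA repair alteration, and growth inhibition was determined relative to vehicle-treated cultures.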

[4] = NCI Yeast Anticancer Drug Screen. Data for the mgt1 strain (AID 153); details: S. cerevisiae mgt1 mutant growth inhibition, active compounds read high
Summary of the method: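 Strain: mgt1 yeast, one of a set carrying defined DNA damage repair or cell cycle control alterations. Compound-treated growth compared with vehicle.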

[5] = NCI Yeast Anticancer Drug Screen. Data for the rad50 strain (AID 155);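 further: 0% = growth of vehicle-only cultures of the same strain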; details: S. cerevisiae rad50 strain growth inhibition, active compounds read high
Summary of the method: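 Relative growth inhibition (compound vs vehicle) was measured in yeast with a defined repair-gene alteration.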

[6] = NCI Yeast Anticancer Drug Screen. Data for the mec2-1 strain (AID 157); details: S. cerevisiae mec2-1 strain, active compounds read high
Summary of the method: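 Strain: mec2-1 (DNA repair/cell cycle alteration). Compound exposure, then growth measured; inhibition expressed relative to vehicle.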

[7] = NCI Yeast Anticancer Drug Screen. Data for the rad14 strain (AID 159);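 further: 0% = growth of vehicle-treated control cultures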; details: S. cerevisiae rad14 strain growth inhibition, active compounds read high
Summary of the method: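 Screen for anticancer potential: a yeast strain altered in DNA damage repair is grown with compound, and reduced growth is quantified against vehicle controls.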

[8] = NCI Yeast Anticancer Drug Screen. Data for the sgs1 mgt1 strain (AID 161);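 further: 0% = growth of cultures given vehicle only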; details: S. cerevisiae sgs1 mgt1 strain, active compounds read high
Summary of the method: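 Read-out: growth inhibition vs vehicle controls. Cells: mutant yeast strain deficient in DNA damage repair.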

[9] = NCI Yeast Anticancer Drug Screen. Data for the CLN2oe strain (AID 163);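 further: 0% = growth of vehicle-only control cultures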; details: S. cerevisiae CLN2oe strain, active compounds read high
Summary of the method: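 Growth of a genetically modified yeast strain is measured after compound exposure and compared with cultures given vehicle alone.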

[10] = NCI Yeast Anticancer Drug Screen. Data for the cln2 rad14 strain (AID 165);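 further: 0% = growth equal to vehicle treated cultures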; details: S. cerevisiae cln2 rad14 strain, active compounds read high
Summary of the method: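 Compounds are applied to the cln2 rad14 yeast strain, and growth is then compared with that of vehicle-treated cultures to give inhibition.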

[11] = NCI Yeast Anticancer Drug Screen. Data for the bub3 strain (AID 167); details: S. cerevisiae bub3 mutant strain, active compounds read high
Summary of the method: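 Screening used yeast with an engineered genetic alteration affecting cell cycle control. Compound-exposed cultures were compared with vehicle cultures, and reduced growth was taken as inhibition.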

[12] = NCI Yeast Anticancer Drug Screen. Data for the wt2 strain (AID 169);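 further: 0% = growth of vehicle-treated yeast cultures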; details: S. cerevisiae wt2 strain growth inhibition, active compounds read high
Summary of the method: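 This strain belongs to a panel of yeast strains with defined genetic alterations in DNA damage repair or cell cycle control. Compounds are applied, and growth inhibition is measured against vehicle-treated cultures.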

[13] = NCI Yeast Anticancer Drug Screen. Data for the mlh1 strain (AID 171);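 further: 0% = growth of vehicle-treated control cultures of the same strain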; details: S. cerevisiae mlh1 strain growth inhibition, active compounds read high
Summary of the method: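 Growth of the mutant yeast strain after compound exposure, expressed as inhibition relative to vehicle-only controls.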

[14] = NCI Yeast Anticancer Drug Screen. Data for the sgs1 strain (AID 173);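 further: 0% = growth of vehicle-only control cultures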; details: S. cerevisiae sgs1 mutant, active compounds read high
Summary of the method: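 Growth of a yeast strain bearing a defined genetic alteration is measured after compound treatment. Inhibition is expressed relative to vehicle-only controls.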

[15] = NCI Yeast Anticancer Drug Screen. Data for the mlh1 rad18 strain (AID 175); details: S. cerevisiae mlh1 rad18 strain growth inhibition, active compounds read high
Summary of the method: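 Read-out is yeast growth inhibition, calculated against vehicle-only controls. The compound was applied to a strain engineered with DNA damage repair alterations.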

[16] = NCI Yeast Anticancer Drug Screen. Data for the rad18 strain (AID 177); details: S. cerevisiae rad18 mutant growth inhibition, active compounds read high
Summary of the method: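 Growth of the mutant yeast strain after compound exposure, normalised to vehicle-only cultures.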

[17] = at 5.0 µM (retest, dose inferred, filed as 0.5)
[18] = at 50.0 µM (retest, dose inferred, filed as 5.0)

Measured: growth inhibition

Cc1cc(CO)c(O)c(CNCc2cc(C)cc(CO)c2O)c1
active: [1]; at 100.0 µM 98% | [2]; at 100.0 µM 98% | [4]; at 100.0 µM 98% | [5]; [18] 88% | [5]; at 50.0 µM 89.5% | [5]; at 100.0 µM 98% | [6]; at 50.0 µM 77.2% | [6]; at 100.0 µM 98% | [7]; at 100.0 µM 97% | [8]; at 50.0 µM 90.6% | [9]; at 100.0 µM 98% | [10]; at 50.0 µM 72% | [11]; at 100.0 µM 98% | [12]; at 100.0 µM 98% | [13]; at 100.0 µM 98% | [14]; at 100.0 µM 99% | [15]; [18] 96% | [15]; at 50.0 µM 74.3% | [16]; at 100.0 µM 98%
inactive: [1]; at 1.2 µM 4% | [1]; at 3.7 µM 8% | [1]; at 11.0 µM 14% | [1]; at 33.0 µM 22% | [2]; at 1.2 µM 24% | [2]; at 3.7 µM 15% | [2]; at 11.0 µM 25% | [2]; at 33.0 µM 38% | [3]; at 1.2 µM -24% | [3]; at 3.7 µM -23% | [3]; at 11.0 µM -33% | [3]; at 33.0 µM -29% | [3]; at 100.0 µM -13% | [4]; at 1.2 µM -13% | [4]; at 3.7 µM -17% | [4]; at 11.0 µM -18% | [4]; at 33.0 µM -9% | [5]; at 1.2 µM 2% | [5]; at 3.7 µM 7% | [5]; [17] -25% | [5]; at 11.0 µM 2% | [5]; at 33.0 µM 19% | [6]; at 1.2 µM -14% | [6]; at 3.7 µM -7% | [6]; [17] -32% | [6]; at 11.0 µM -27% | [6]; at 33.0 µM -18% | [6]; [18] 42% | [7]; at 1.2 µM -16% | [7]; at 3.7 µM -29% | [7]; at 11.0 µM -42% | [7]; at 33.0 µM 35% | [8]; [17] -2% | [8]; [18] 22% | [9]; at 1.2 µM -10% | [9]; at 3.7 µM -24% | [9]; at 11.0 µM -25% | [9]; at 33.0 µM -14% | [10]; [17] -17% | [10]; [18] 48% | [11]; at 1.2 µM -14% | [11]; at 3.7 µM -6% | [11]; [17] -21% | [11]; at 11.0 µM -13% | [11]; at 33.0 µM -13% | [11]; [18] 52% | [11]; at 50.0 µM 68.8% | [12]; at 1.2 µM -8% | [12]; at 3.7 µM -11% | [12]; at 11.0 µM -12% | [12]; at 33.0 µM -8% | [13]; at 1.2 µM -27% | [13]; at 3.7 µM -30% | [13]; at 11.0 µM -13% | [13]; at 33.0 µM -7% | [14]; at 1.2 µM 3% | [14]; at 3.7 µM 8% | [14]; at 11.0 µM 9% | [14]; at 33.0 µM 40% | [15]; [17] 17% | [16]; at 1.2 µM 1% | [16]; at 3.7 µM -6% | [16]; at 11.0 µM -4% | [16]; at 33.0 µM 4%
